Results published in PubChem BioAssay (NCATS).
Several values for one entry are separate records, joined by “and”; a condition that tells them apart may be missing. Equal entries are not always repeated. Records with an inconclusive call do not appear. Activity calls are given as the source filed them. Unless noted, calls follow the shape of the dose curve; as a rule, active = well fitted curve in the direction sought with a large enough effect; inconclusive = small, poorly fitted or top-dose-only effect, or another doubt; inactive = no such curve, though single readings can be large; an effect the other way counts as inactive or inconclusive.

Assays:
[1] = Cell Viability - BJ (AID 421; calls by dose curve;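 also: potency is read from the fitted curve at half-maximal effect; cells exposed to compound for 40 hours at 37 °C before readout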); details: BJ fibroblast viability, qHTS
Method in brief: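 Luminescent ATP signal (CellTiter-Glo, 20 min at room temperature) served as the read-out of viable BJ cells after 40 hours of compound treatment. Responses were scaled between DMSO and 100 uM tamoxifen, and AC50 values were obtained by Hill modeling.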

[2] = Cell Viability - Jurkat (AID 426;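 active = dose-dependent loss of cell ATP signal giving a full or clear fitted curve, ranked by lower potency value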; also: potency is read from the fitted curve at half-maximal effect); details: qHTS
Method in brief: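 qHTS, 1536-well; Jurkat E6-1, 5000 cells/well, complete medium; cpd 40 hr, 37 °C; CellTiter-Glo 20 min RT; luminescence. AC50 by Hill fit.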

[3] = Cell Viability - Hek293 (AID 427;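 active = compounds whose dose-response curve shows a full or clear partial loss of cell viability, called from curve shape rather than a numeric limit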;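 also: potency is read from the fitted curve at half-maximal effect; cells exposed to compound for 40 hours at 37 °C before reading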); details: qHTS
Method in brief: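 Luminescent ATP read-out (CellTiter-Glo, 20 min RT) after 40 hr compound exposure at 37 °C in complete medium. Signal normalized to DMSO (basal) and 100 uM tamoxifen (100% inhibition); concentration-response fitted with the standard Hill equation to give AC50.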

[4] = Cell Viability - HepG2 (AID 433; calls by dose curve;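 also: potency is read from the fitted curve at half-maximal effect; potency for ATP loss meaning cytotoxicity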); details: qHTS
Method in brief: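 HepG2 cells, 1500 per well, treated 40 hr at 37 °C in complete medium; viability from intracellular ATP by CellTiter-Glo luminescence. Normalized to DMSO and 100 uM tamoxifen; AC50 from Hill fit of qHTS concentration-response.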

[5] = Cell Viability - SK-N-SH (AID 435; calls by dose curve;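 also: potency is read from the fitted curve at half-maximal effect; compound exposure lasted 40 h at 37 °C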); details: SK-N-SH neuroblastoma cell viability qHTS
Method in brief: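 SK-N-SH neuroblastoma cells (1500/well) treated 40 h at 37 °C in complete medium; viability read as cellular ATP by CellTiter-Glo luminescence. Normalized to DMSO and 100 uM tamoxifen; AC50 from Hill fits of qHTS concentration-response.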

[6] = biological target: Mitogen-activated protein kinase 10 (Mus musculus) (UniProt Q61831); experiment: JNK3 AlphaScreen Assay (AID 530; active = well fitted curve in either direction with a large enough effect, not every such curve was filed as active;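 also: kinase came from lysate of stimulated human HepG2 cells; signal reports phosphorylation of biotinylated GST-cJun 1-79 at Ser73 with 10 µM ATP; % is scaled to controls: 0 for no effect and ±100 for the full control effect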); details: JNK3 lysate, c-Jun phosphorylation; series mostly up to 57.1 µM
Method in brief: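 Pre-activated (IL-1β/TNFα) JNK3 in HepG2 lysates phosphorylates biotin-GST-cJun(1-79), 10 uM ATP; anti-phospho-cJun(Ser73) AlphaScreen read at room temperature, pH 7.6 Tris buffer. Compounds pre-incubated 15 min as titrations.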

[7] = Cell Viability - N2a (AID 540); details: N2a mouse neuroblastoma cell viability; at 92.2 µM (top of the series);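 also: plate controls were DMSO alone for no effect and tamoxifen control for full effect; nearly all actives have a fitted effect of over 45% in size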
Method in brief: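 Luminescent ATP signal (CellTiter-Glo, 20 min at room temperature) served as the viability read-out after N2a cells were treated with compounds for 40 hours at 37 °C. Concentration-response data were fitted to the Hill equation for AC50.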

[8] = Cell Viability - NIH 3T3 (AID 541); details: NIH 3T3 cell viability, qHTS; series mostly up to 92.2 µM;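 also: plate controls were DMSO alone for no effect and tamoxifen positive control for full effect; nearly all actives have a fitted effect of over 25% in size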
Method in brief: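 Luminescent ATP signal (CellTiter-Glo) served as the viability read-out after NIH 3T3 cells were exposed to compounds over a concentration range for 40 hr at 37 °C. Hill-equation modelling of concentration-response data gave AC50.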

[9] = Cell Viability - HUV-EC-C (AID 542); details: HUV-EC-C endothelial cell viability, qHTS; series mostly up to 92.2 µM; also: nearly all actives have a fitted effect of over 35% in size; also: potency is read from the fitted curve at half-maximal effect
Method in brief: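 qHTS cytotoxicity: HUV-EC-C, 1000 cells/well, 5 hr settle, compound 40 hr 37 °C, CellTiter-Glo, luminescence. AC50 via Hill equation.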

[10] = Cell Viability - SH-SY5Y (AID 544); details: SH-SY5Y neuroblastoma cell viability; at 92.2 µM (top of the series);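 also: 0% = DMSO alone and -100% = 100 µM tamoxifen; nearly all actives have a fitted effect of over 55% in size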
Method in brief: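 Luminescent ATP read-out (CellTiter-Glo) measures loss of viable SH-SY5Y neuroblastoma cells after 40 hr compound exposure at 37 °C. AC50 values derive from standard Hill modelling of qHTS concentration-response data.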

[11] = Cell Viability - Renal Proximal Tubule (AID 545); details: renal proximal tubule cells viability, primary cells of rat origin; series mostly up to 91.7 µM;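 also: 0% = DMSO only and -100% = 100 µM tamoxifen; nearly all actives have a fitted effect of over 40% in size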
Method in brief: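 Rat renal proximal tubule primary cells, 1000/well, exposed to compounds for 40 hr at 37 °C in complete medium; cellular ATP read by CellTiter-Glo luminescence. AC50 from concentration-response fitted with standard Hill equation.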

[12] = Cell Viability - Mesenchymal (AID 546); details: mesenchymal cells viability, qHTS; at 91.7 µM (top of the series);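 also: cells exposed to compound for 40 hours before reading; 0% = DMSO only and -100% = 100 µM tamoxifen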
Method in brief: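 Human kidney mesenchymal cells from normal renal glomeruli, 1000 cells/well, rested 5 hr at 37 °C, then treated 40 hr at 37 °C in complete medium. Cellular ATP read by CellTiter-Glo luminescence; AC50 from Hill-equation fits.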

[13] = Stat Signaling Pathway (AID 446; active = well fitted curve in either direction with a large enough effect, not every such curve was filed as active;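 also: ME-180 cervical cancer cells given 40 pM IL-6 alongside compound; SIE-controlled beta-lactamase reporter measured as 460/530 nm FRET emission ratio; % is scaled to controls: 0 for no effect and ±100 for the full control effect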); details: ME-180 SIE beta-lactamase reporter, IL-6 stimulated, 5 h; series mostly up to 17.2 µM
Method in brief: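 ME-180 SIE-bla cells; overnight plating; cpd + IL-6 40 pM, 5 h, 37 C; LiveBLAzer 2.5 h RT; 460/530 nm emission ratio. Normalized to 300 pM IL-6 and 125 nM JAK inhibitor controls.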

[14] = biological target: Glucocorticoid receptor (Homo sapiens) (UniProt P04150); experiment: GR-GFP Redistribution (AID 450;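 active = compounds whose dose series gives a full or clear partial fitted curve of increased nuclear translocation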; also: potency is read from the fitted curve at half-maximal effect); details: U2OS GR-GFP nuclear translocation, laser cytometry, 2 h
[15] = AP1 Signaling Pathway (AID 357; active = well fitted curve in either direction with a large enough effect, not every such curve was filed as active;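 also: ME-180 reporter cells stimulated with EGF at its EC50 level; % is scaled to controls: 0 for no effect and ±100 for the full control effect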); details: ME-180 (cervical carcinoma) AP-1-bla reporter, EGF-induced, beta-lactamase ratio, 5 h; series mostly up to 17.2 µM
Method in brief: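 Modulation of EGF-driven AP-1 transcription was assessed with a beta-lactamase reporter in ME-180 cells. Compound and EC50 EGF were co-incubated 5 hours at 37 °C before 2.5-hour CCF4 loading at room temperature and dual-emission reading.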

[16] = biological target: 3',5'-cyclic-AMP phosphodiesterase 4B (Homo sapiens) (UniProt Q07343); experiment: qHTS Assay for Inhibitors of PDE-IV (AID 607; active = well fitted activation curve with a large enough effect in the main read-out, with a control signal flat, not every such curve was filed as active; also: % of control where 0% means no effect); details: HEK293 ACTOne CNG channel cells, membrane potential fluorescence; series mostly up to 22.9 µM
Method in brief: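 ACTOne HEK293 cells carry a modified cAMP-gated CNG channel and express endogenous PDE4; plated 1000 cells/well, compounds up to 22.9 uM final. Membrane-potential dye fluorescence (ex 535/em 590) was read; parental cells received 10 uM forskolin + 100 uM RO 20-1724.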

[17] = biological target: Cytochrome P450 1A2 (Homo sapiens) (UniProt P05177); experiment: p450-cyp1a2 (AID 410; calls by dose curve;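 also: -100% = full effect of reference inhibitor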); details: recombinant CYP1A2, luciferin-ME demethylation, luminescence; series mostly up to 57 µM
Method in brief: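 Luminescent readout of luciferin formed from Luciferin-ME by human CYP1A2; data normalized against complete inhibition by 57 uM furafylline. Enzyme 20nM, substrate 100uM at Km, 100mM KPO4 buffer, 60 min reaction at room temperature.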

[18] = NFAT Signaling Pathway (AID 444; active = well fitted curve in either direction with a large enough effect, not every such curve was filed as active;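 also: carbachol stimulus at about its EC50 of 1 µM final; % is scaled to controls: 0 for no effect and ±100 for the full control effect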); details: Jurkat NFAT-bla M1, carbachol, beta-lactamase ratio, 5 h; at 17.2 µM (top of the series)
Method in brief: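 Jurkat cells with NFAT-driven β-lactamase reporter and co-expressed M1 receptor, stimulated with carbachol (final 1 uM, ~EC50), compound titration, 5 h at 37 °C. CCF4 loaded 1 h at RT; 460/530 nm ratio gave %activity and AC50.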

[19] = biological target: Glucocorticoid receptor (Homo sapiens) (UniProt P04150); experiment: GR-EFC Redistribution (AID 451; calls by dose curve; also: potency is read from the fitted curve at half-maximal effect); details: CHO-K1 GR-EFC translocation, beta-gal luminescence, 2 h
Method in brief: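 CHO-K1 cells expressing nuclear EA and GR-ED fragments of b-gal; compounds titrated up to 46 uM final, 2 h at 37 C. GR nuclear translocation read as complemented b-gal luminescence after 1 h RT detection.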

Sequence of Glucocorticoid receptor (Homo sapiens) (P04150 whole entry, looked up, the tested form may be a part): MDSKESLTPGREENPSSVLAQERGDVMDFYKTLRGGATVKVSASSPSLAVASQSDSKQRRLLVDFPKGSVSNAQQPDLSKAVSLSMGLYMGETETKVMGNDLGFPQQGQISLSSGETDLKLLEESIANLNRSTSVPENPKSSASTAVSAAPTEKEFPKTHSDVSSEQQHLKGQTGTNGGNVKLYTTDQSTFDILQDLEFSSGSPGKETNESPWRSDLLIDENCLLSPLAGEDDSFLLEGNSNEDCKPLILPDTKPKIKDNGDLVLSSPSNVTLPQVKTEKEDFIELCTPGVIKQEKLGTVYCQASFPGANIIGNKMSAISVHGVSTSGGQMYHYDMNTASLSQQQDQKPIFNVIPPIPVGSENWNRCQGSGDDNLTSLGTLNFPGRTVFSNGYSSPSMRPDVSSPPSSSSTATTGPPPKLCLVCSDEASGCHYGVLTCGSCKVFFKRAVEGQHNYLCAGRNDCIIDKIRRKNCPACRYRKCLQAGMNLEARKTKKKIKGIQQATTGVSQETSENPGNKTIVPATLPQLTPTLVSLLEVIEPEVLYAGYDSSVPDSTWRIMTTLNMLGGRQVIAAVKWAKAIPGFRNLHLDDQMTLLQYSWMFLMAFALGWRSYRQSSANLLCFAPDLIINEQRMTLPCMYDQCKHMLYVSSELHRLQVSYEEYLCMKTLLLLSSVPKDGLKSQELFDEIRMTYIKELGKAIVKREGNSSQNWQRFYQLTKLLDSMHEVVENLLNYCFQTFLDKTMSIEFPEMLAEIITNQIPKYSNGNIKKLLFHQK
Sequence of 3',5'-cyclic-AMP phosphodiesterase 4B (Homo sapiens) (Q07343 whole entry, looked up): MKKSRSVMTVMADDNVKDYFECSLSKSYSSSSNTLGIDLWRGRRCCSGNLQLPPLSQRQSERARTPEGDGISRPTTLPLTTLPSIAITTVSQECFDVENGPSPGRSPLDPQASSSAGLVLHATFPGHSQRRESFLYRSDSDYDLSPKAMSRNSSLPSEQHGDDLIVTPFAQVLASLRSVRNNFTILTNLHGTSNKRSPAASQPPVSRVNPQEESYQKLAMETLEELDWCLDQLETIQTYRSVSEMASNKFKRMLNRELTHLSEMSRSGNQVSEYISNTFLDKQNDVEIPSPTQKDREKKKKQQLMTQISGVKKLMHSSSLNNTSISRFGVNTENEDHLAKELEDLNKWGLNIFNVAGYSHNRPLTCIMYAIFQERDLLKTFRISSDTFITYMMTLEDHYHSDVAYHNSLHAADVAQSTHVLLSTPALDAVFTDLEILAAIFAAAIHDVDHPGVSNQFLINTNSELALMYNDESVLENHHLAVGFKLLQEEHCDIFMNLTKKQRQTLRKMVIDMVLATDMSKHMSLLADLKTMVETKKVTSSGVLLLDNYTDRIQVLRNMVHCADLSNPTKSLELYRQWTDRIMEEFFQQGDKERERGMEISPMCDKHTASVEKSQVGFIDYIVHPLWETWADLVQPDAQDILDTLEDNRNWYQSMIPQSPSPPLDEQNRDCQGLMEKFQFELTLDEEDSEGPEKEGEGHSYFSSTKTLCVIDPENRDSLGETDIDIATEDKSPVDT
Sequence of Cytochrome P450 1A2 (Homo sapiens) (P05177 whole entry, looked up): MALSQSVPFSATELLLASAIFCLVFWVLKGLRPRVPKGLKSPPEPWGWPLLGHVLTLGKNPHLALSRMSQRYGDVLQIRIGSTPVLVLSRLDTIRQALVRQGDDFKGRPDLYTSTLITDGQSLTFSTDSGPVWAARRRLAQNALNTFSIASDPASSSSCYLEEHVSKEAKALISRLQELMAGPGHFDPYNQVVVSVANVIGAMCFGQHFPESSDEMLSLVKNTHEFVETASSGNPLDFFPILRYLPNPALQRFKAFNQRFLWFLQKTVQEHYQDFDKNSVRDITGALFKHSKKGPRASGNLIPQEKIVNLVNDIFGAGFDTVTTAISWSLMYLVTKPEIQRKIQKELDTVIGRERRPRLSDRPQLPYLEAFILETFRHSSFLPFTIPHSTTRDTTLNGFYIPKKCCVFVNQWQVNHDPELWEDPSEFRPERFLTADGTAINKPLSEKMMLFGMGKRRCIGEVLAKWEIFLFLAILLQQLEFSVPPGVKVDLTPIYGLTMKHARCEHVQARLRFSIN

CCCCCCCC(=O)O
inactive: Potency [1] > 92 µM | Potency [2] > 92 µM | Potency [3] > 92 µM | Potency [4] > 92 µM | Potency [5] > 92 µM | outcome [6] | activity change, negative = cytotoxicity [7] -0.485% and -3.97% | outcome [8] | Potency [9] | viability change, negative = cytotoxic [10] 0.495% and -6.94% | outcome [11] | activity change, negative = cytotoxicity [12] 4.9% and 1.62%

CC(Cc1ccc(O)c(O)c1)C(C)Cc1ccc(O)c(O)c1 (stereo unspecified)
inactive: outcome [13] | Potency [14] > 20.6 µM

CC(C)=O
inactive: Potency [1] > 92 µM | Potency [2] > 92 µM | Potency [3] > 92 µM | Potency [4] > 92 µM | Potency [5] > 92 µM | outcome [6] | activity change, negative = cytotoxicity [7] -2.26% | outcome [8] | Potency [9] | viability change, negative = cytotoxic [10] -5.22% | outcome [11] | activity change, negative = cytotoxicity [12] -1.45%

CC1=C(/C=C/C(C)=C/C=C/C(C)=C/CO)C(C)(C)CCC1
inactive: Potency [1] > 92 µM | Potency [3] > 92 µM | Potency [4] > 92 µM | Potency [9] | activity change, negative = cytotoxicity [12] -3.42%
active: activity change, negative = cytotoxicity [7] -116%

CN1Cc2c(N)cccc2C(c2ccccc2)C1 (stereo unspecified)
inactive: outcome [15] | Potency [14] > 20.6 µM

CC(C)(C)C(=O)OCOC(=O)[C@@H]1N2C(=O)[C@@H](N=CN3CCCCCC3)[C@H]2SC1(C)C
inactive: outcome [15] | outcome [13] | outcome [6] | outcome [16]

O=CCCCC=O
inactive: Potency [1] > 92 µM | Potency [3] > 92 µM | Potency [4] > 92 µM | outcome [6] | Potency [9] | outcome [11] | activity change, negative = cytotoxicity [12] -29.7%
active: Potency [2] 6.45 µM

CC(C)N=c1cc2n(-c3ccc(Cl)cc3)c3ccccc3nc-2cc1Nc1ccc(Cl)cc1
active: activity change, negative = inhibition [18] -120%
inactive: Potency [17] | outcome [13] | Potency [14] > 20.6 µM | Potency [19] > 20.6 µM | outcome [16]

Nc1ccn([C@H]2CS[C@@H](CO)O2)c(=O)n1
inactive: Potency [1] > 92 µM | Potency [2] > 92 µM | Potency [3] > 92 µM | Potency [4] > 92 µM | Potency [5] > 92 µM | outcome [6] | activity change, negative = cytotoxicity [7] -5.31% | outcome [8] | Potency [9] | viability change, negative = cytotoxic [10] 1.14% | outcome [11] | activity change, negative = cytotoxicity [12] 7.61%

O=C(O)CC/C=C\CC[C@H]1[C@@H](N2CCCCC2)[C@@H](O)C[C@@H]1OCc1ccc(-c2ccccc2)cc1
inactive: Potency [17] | Potency [14] > 46 µM | Potency [19] > 46 µM | outcome [6] | outcome [16]

CC(C)(C)NC(=O)[C@@H]1C[C@@H]2CCCC[C@@H]2CN1C[C@@H](O)[C@H](Cc1ccccc1)NC(=O)[C@H](CC(N)=O)NC(=O)c1ccc2ccccc2n1
inactive: outcome [6] | outcome [8]
active: Potency [2] 46.4 µM | Potency [4] 65.4 µM | Potency [9] 50.1 µM | viability change, negative = cytotoxic [10] -93.9% | activity change, negative = cytotoxicity [12] -97.1%
